Reference: the supplement of paper PMC11732987, “Enantioselective OTUD7B fragment discovery through chemoproteomics screening and high-throughput optimisation” (Communications Chemistry, 2025)

How the values were obtained:
Assay in all cases: log2 ratio of Biotin-Ahx-Ub-VS probe labelling (fragment/DMSO); higher = less target engagement (more negative = stronger competition), active = hit call of the paper (q ≤ 0.05, log2 ratio ≤ -1)
Conditions in all cases: compound concentration: 200 uM; treatment time: 3 h
USP42 = target: T1, USP42 (UniProt Q9H9J4)
T1 sequence (whole entry): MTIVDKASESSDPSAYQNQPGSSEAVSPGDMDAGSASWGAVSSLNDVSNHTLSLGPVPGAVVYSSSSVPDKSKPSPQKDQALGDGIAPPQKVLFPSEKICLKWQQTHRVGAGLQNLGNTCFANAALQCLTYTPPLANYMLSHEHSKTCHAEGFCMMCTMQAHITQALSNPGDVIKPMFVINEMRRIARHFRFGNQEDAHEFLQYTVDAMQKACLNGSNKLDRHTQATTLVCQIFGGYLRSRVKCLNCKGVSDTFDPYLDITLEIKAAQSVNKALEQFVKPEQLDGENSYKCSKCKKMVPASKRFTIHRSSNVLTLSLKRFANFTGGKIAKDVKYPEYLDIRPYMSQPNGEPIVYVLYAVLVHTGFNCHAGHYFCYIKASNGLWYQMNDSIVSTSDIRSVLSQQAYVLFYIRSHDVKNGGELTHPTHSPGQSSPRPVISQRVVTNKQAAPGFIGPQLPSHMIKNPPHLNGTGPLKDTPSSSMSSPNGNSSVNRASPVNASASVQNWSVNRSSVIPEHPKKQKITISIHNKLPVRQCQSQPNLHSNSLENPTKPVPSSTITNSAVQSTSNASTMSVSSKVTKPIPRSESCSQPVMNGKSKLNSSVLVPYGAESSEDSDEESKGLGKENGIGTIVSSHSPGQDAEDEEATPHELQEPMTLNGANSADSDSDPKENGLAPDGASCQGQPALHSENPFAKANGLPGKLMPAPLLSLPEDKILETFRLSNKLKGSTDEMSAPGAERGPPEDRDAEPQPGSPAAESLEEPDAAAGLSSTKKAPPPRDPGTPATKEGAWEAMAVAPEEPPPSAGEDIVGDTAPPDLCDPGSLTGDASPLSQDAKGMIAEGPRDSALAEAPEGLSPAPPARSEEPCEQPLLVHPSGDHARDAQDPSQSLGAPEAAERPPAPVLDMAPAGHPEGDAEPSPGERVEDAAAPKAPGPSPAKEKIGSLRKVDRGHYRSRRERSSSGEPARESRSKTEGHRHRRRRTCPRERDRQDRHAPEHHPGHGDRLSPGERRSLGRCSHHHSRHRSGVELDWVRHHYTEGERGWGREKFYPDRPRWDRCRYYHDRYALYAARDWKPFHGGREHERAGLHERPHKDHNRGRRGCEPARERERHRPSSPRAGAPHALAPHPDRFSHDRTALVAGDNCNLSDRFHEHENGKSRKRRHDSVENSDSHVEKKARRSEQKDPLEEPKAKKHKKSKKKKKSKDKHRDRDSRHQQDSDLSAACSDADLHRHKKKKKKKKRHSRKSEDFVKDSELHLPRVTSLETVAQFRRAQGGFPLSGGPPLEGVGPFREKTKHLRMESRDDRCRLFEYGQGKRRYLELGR
Method in brief: (§1)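 HEK293T lysate, 495 µg per sample in Tris/CHAPS/IGEPAL buffer with protease inhibitors, was treated in triplicate with fragment at 200 µM or vehicle for 3 h and then with Biotin-Ahx-Ub-VS at 0.5 µM final for 1 h. Labelled DUBs were NeutrAvidin-enriched, digested with LysC and trypsin, and run by diaPASEF LC-MS/MS. Spectronaut label-free quantities were global-median-normalised, and values are average log2 fragment/vehicle ratios by unpaired t-test on proteins with ≥2 unique peptides.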

USP46 = USP46 (UniProt P62068)
USP46, sequence (P62068 whole entry): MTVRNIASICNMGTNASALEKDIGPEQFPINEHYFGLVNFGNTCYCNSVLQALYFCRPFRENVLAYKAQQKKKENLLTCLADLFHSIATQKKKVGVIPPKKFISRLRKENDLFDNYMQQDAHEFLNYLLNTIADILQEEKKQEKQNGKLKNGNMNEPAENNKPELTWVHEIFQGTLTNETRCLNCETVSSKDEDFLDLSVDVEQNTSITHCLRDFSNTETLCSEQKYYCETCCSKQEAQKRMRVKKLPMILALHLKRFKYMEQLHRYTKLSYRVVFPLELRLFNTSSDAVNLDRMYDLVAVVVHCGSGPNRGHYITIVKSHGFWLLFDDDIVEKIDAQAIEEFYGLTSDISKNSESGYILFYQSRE
Method in brief: as §1

USP47 = target: T2, USP47 (UniProt Q96K76)
T2 sequence (whole entry): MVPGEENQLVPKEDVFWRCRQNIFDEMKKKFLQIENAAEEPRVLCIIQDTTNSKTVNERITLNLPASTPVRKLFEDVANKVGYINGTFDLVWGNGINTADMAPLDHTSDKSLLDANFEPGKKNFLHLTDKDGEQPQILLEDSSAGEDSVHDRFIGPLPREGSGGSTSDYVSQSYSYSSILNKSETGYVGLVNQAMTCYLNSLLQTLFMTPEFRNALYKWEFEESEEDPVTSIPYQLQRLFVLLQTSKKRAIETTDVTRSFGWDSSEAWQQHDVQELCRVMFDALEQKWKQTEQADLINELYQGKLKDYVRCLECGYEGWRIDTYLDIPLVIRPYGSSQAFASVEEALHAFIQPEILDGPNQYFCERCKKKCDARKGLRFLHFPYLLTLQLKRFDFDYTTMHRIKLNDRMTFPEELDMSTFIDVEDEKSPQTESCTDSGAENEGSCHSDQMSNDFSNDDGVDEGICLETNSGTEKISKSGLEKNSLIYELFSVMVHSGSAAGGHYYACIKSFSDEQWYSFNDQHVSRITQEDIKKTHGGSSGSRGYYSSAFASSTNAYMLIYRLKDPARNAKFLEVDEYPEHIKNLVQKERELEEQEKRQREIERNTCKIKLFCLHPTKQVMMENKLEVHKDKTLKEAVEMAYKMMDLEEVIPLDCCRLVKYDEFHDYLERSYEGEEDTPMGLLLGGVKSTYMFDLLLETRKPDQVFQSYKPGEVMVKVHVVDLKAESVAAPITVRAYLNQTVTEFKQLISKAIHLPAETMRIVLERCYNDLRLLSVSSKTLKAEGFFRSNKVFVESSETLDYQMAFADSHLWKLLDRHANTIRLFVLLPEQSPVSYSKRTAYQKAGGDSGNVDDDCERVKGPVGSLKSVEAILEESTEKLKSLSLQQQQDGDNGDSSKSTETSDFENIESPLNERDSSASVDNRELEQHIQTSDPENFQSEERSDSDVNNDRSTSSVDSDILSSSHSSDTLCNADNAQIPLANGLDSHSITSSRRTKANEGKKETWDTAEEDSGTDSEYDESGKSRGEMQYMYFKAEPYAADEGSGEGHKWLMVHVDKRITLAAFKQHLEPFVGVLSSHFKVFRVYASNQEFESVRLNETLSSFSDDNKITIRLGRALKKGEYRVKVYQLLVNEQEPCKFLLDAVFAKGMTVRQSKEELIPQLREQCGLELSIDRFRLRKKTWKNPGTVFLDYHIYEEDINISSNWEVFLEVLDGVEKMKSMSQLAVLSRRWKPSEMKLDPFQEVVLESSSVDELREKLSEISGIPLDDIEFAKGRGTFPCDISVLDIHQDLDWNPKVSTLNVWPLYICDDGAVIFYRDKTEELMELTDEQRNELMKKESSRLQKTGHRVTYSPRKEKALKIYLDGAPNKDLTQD
Method in brief: as §1

USP48 = target: T3, USP48 (UniProt Q86UV5)
T3 sequence (whole entry): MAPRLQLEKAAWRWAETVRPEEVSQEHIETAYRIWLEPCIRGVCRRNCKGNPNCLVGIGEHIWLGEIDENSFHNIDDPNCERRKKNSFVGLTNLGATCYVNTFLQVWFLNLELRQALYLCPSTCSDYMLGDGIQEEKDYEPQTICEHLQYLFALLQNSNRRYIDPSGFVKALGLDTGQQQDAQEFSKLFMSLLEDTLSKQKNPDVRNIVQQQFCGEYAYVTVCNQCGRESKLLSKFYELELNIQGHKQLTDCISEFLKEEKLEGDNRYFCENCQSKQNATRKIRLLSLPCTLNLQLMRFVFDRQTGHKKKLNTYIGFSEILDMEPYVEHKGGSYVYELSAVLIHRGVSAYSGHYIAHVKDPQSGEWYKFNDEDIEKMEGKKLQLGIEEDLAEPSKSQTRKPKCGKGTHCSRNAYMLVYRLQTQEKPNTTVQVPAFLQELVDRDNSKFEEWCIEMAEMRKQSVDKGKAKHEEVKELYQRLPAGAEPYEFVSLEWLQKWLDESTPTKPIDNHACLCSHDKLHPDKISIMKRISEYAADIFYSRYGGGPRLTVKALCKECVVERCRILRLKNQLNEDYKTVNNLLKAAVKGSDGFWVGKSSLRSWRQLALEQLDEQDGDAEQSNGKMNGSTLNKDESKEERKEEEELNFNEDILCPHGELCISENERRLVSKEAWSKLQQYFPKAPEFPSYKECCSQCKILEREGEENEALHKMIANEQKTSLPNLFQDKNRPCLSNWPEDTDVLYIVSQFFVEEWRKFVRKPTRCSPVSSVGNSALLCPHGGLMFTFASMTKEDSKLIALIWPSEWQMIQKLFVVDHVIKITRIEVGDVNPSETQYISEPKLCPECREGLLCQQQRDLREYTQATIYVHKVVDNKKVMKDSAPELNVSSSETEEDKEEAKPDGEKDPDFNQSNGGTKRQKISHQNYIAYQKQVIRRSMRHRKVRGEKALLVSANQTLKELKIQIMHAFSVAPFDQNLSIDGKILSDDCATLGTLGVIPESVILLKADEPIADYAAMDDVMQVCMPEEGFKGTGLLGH
Method in brief: as §1

USP5 = target: T4, USP5 (UniProt P45974)
T4 sequence (whole entry): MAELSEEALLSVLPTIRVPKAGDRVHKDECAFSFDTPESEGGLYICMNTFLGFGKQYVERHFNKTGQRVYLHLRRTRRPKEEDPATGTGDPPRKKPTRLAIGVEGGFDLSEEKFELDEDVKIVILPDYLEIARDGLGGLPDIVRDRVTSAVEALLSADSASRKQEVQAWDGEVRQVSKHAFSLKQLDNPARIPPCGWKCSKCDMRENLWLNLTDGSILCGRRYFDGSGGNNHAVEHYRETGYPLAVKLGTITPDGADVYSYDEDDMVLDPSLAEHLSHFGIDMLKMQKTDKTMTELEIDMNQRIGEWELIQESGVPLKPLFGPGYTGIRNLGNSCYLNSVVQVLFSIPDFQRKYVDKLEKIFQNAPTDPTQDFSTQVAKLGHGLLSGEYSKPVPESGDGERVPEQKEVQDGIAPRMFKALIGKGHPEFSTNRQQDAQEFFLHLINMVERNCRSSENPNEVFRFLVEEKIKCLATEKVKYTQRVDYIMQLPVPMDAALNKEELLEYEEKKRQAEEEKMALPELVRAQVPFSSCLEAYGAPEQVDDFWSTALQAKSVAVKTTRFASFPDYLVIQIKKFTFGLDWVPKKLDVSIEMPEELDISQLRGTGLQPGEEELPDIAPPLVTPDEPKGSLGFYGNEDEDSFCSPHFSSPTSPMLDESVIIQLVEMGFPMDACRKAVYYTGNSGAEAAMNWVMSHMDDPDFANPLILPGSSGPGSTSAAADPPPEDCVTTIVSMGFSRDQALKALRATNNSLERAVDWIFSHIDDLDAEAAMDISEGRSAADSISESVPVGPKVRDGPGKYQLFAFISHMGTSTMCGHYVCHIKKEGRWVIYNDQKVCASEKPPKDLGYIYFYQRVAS
Method in brief: as §1

USP54 = USP54 (UniProt Q70EL1)
USP54, sequence (Q70EL1 whole entry): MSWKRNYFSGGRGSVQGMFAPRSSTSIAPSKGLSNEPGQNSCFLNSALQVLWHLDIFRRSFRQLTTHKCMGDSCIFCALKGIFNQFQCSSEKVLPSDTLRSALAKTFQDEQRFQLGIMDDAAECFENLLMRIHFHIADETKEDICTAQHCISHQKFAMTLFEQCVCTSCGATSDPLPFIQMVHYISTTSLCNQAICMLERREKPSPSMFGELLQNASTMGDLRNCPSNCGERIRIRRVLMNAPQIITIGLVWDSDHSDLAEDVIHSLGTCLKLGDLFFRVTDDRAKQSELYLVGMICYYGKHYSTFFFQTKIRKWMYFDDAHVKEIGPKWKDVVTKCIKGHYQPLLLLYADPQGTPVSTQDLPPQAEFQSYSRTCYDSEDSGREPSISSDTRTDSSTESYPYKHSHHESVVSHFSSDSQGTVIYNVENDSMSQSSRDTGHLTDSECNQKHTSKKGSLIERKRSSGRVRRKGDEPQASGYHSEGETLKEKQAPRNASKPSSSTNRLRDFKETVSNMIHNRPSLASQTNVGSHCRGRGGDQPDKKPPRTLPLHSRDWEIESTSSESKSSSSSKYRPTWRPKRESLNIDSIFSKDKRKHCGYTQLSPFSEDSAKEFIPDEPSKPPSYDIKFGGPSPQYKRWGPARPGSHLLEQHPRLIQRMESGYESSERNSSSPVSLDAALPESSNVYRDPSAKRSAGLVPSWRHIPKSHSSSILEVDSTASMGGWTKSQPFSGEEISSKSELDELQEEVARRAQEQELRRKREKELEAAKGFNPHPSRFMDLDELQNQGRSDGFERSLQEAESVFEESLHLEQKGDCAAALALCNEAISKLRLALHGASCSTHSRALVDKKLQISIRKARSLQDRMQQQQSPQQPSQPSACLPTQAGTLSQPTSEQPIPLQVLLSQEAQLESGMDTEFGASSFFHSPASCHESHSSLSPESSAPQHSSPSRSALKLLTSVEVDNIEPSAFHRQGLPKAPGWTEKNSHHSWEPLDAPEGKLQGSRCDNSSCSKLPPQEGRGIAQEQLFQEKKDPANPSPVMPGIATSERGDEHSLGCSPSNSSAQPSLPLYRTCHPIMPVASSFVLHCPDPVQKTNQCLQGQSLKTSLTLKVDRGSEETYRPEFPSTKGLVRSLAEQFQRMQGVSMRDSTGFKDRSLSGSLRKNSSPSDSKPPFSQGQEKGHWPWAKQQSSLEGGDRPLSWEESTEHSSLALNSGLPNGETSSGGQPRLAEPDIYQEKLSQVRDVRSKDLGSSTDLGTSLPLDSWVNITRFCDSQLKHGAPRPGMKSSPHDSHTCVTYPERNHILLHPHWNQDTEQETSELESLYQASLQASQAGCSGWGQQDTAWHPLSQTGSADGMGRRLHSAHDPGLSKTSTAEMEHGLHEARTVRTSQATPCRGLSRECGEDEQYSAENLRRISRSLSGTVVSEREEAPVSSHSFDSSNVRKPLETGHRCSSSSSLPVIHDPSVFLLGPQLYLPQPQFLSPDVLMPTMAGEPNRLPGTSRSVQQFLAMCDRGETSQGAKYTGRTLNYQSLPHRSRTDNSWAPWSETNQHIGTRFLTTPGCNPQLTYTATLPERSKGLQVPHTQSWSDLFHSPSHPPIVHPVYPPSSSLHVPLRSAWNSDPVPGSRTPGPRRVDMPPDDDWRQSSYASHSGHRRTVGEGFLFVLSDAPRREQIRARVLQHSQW
Method in brief: as §1

USP7 = USP7 (UniProt Q93009)
Method in brief: as §1

USP8 = target: T5, USP8 (UniProt P40818)
T5 sequence (whole entry): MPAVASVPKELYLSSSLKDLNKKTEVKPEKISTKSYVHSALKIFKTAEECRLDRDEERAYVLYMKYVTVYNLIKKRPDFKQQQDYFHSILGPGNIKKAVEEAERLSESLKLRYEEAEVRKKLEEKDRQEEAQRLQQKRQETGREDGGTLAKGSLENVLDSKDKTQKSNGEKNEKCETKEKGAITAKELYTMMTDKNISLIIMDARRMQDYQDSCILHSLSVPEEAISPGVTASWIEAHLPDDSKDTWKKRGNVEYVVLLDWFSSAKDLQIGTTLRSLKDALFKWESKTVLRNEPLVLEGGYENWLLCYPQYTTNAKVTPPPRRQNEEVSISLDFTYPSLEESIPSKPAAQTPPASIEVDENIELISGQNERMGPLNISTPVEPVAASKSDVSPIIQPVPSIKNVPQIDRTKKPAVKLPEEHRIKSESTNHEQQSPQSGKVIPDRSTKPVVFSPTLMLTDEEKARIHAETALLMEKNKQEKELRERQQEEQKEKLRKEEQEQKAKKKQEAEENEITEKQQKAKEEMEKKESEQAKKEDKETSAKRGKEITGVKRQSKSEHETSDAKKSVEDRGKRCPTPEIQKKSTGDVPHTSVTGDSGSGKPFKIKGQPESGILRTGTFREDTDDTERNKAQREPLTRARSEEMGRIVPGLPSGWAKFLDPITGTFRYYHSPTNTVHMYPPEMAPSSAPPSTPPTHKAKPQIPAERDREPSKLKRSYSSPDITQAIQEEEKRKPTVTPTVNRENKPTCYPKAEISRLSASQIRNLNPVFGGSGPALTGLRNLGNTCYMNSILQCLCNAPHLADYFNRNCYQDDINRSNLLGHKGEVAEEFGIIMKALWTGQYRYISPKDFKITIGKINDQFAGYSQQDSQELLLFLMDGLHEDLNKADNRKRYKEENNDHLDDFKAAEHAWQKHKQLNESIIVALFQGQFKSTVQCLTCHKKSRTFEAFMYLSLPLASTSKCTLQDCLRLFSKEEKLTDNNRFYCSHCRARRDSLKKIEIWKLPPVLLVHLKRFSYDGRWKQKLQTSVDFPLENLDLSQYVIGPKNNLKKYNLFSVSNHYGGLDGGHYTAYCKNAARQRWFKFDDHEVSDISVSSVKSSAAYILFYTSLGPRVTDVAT
Method in brief: as §1

USP9X = USP9X (UniProt Q93008)
USP9X, sequence (Q93008 whole entry): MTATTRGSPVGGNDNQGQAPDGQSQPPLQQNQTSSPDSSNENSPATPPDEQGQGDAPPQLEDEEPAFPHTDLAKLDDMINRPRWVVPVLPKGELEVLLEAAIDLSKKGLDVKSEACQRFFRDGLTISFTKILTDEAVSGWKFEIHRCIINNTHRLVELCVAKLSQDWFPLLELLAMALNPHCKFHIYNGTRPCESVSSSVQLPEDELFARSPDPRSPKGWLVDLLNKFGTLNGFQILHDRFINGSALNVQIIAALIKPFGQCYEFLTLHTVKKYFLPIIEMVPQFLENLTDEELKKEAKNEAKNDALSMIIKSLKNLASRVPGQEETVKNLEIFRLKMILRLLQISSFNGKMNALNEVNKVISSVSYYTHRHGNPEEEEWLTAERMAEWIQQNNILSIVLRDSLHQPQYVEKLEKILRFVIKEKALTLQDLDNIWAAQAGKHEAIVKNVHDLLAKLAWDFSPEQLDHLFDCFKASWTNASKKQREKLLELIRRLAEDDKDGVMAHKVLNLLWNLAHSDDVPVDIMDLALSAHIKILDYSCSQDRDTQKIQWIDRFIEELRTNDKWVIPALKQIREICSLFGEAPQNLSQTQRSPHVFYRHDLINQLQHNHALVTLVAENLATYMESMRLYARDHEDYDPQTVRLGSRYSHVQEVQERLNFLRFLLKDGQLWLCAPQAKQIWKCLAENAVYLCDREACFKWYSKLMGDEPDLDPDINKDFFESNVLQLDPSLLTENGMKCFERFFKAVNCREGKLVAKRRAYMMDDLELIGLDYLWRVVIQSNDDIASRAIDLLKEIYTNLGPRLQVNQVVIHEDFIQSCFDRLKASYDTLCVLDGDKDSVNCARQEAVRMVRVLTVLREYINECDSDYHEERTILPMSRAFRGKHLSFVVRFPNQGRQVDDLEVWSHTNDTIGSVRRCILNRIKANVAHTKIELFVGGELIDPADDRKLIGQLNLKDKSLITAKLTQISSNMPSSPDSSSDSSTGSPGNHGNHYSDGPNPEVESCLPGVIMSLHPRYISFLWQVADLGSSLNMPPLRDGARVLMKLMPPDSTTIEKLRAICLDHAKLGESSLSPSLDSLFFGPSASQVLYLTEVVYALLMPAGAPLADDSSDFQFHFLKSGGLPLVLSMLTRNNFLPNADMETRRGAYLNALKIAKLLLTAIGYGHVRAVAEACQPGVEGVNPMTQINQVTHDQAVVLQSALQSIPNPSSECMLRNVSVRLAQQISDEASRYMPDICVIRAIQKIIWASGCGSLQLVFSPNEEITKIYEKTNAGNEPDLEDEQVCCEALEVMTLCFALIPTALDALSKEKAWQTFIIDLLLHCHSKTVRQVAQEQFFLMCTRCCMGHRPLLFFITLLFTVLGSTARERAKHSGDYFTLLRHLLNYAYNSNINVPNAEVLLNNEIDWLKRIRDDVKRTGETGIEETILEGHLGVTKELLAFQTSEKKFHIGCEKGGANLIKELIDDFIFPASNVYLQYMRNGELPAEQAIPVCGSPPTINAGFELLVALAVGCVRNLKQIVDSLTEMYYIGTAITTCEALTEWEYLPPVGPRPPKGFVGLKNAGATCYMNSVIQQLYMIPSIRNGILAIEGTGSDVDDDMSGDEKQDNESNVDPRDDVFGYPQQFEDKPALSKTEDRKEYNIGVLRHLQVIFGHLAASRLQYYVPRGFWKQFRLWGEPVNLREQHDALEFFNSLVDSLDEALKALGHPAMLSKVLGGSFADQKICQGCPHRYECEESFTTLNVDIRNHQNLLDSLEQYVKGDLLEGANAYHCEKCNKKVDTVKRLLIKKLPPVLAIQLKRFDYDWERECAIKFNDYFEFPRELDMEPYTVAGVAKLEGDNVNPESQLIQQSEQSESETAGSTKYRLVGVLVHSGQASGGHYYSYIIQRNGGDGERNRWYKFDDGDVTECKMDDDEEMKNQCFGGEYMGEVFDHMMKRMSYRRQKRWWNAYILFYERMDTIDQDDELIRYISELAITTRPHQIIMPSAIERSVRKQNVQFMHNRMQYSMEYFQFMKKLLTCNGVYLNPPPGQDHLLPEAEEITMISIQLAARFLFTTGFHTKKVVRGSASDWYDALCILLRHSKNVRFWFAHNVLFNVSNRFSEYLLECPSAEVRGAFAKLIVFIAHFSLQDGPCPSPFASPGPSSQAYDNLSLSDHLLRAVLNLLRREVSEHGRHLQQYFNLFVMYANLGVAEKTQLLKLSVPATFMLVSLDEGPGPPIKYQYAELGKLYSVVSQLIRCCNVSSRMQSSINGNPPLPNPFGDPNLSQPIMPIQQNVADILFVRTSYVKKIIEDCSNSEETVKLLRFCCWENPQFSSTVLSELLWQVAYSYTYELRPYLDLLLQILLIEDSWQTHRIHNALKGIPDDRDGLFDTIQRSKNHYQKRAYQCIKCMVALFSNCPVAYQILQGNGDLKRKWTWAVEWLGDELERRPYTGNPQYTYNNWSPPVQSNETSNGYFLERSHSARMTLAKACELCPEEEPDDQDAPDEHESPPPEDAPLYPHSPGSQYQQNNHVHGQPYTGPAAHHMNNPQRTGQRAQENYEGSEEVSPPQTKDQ
Method in brief: as §1

UniProt O00487 = target: UniProt O00487
UniProt O00487, sequence (O00487 whole entry): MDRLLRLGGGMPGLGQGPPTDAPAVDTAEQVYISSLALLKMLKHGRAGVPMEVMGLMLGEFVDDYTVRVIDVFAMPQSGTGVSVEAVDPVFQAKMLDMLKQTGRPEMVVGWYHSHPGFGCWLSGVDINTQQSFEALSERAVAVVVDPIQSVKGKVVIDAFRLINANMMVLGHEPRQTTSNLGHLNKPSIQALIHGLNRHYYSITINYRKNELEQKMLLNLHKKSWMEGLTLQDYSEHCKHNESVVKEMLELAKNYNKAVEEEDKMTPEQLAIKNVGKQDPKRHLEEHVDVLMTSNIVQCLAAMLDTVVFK
Method in brief: as §1

Measured: log2 ratio of Biotin-Ahx-Ub-VS probe labelling

Cc1ccc(C)c(Oc2ccc(CNC(=O)CCl)cn2)c1.Cl
inactive: USP42 -0.119 | USP46 0.00613 | USP47 -0.424 | USP48 -0.619 | USP5 -0.165 | USP54 0.136 | USP7 -0.376 | USP8 -0.519 | USP9X -0.677 | UniProt O00487 -0.0677
